# High-throughput results deposited in PubChem BioAssay by several laboratories.
# HNF4A DNA FP: change in binding of human HNF4 alpha to DNA; HNF4a-FITC DNA binding, fluorescence polarization, 1 h; activity change, % at 10 µM; actives 0.3% (n = 360,000); in the data active = activity change above about 30%, passing the limit was not always enough
# TPT1 inh: C. albicans TPT1 enzyme inhibition | recombinant caTPT1, FP RNA substrate dephosphorylation | inhibition, % at 5 µM | actives 0.81% (n = 300,000) | AID 1962;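 active = inhibition above the mean of all tested compounds plus 3 SD, set per screening campaign, cut at about 24% in these data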;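 note: plate controls were DMSO alone for no effect and ferristatin control at 100 nM for full effect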
# Rpn11 block: Rpn11 (human) deubiquitinase inhibition; inhibition, % at 20 µM; O00487; human 26S proteasome, Ub4-pepOG fluorescence polarization; 20S core pre-blocked with epoxomicin; AID 588493; actives 0.59% (n = 360,000);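 active = inhibition at 20 µM, scaled to each plate's controls, above about 33%, limit read from the data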
# PHOSPHO1 inh: PHOSPHO1 (human) inhibition; Q8TCT1; recombinant PHOSPHO1, absorbance phosphatase assay; inhibition, % at 13.3 µM; actives 1.1% (n = 290,000); AID 1565; in the data active = inhibition above about 60%
# NRP1-CendR mod: NRP-1/CendR interaction modulation; inhibition, % at 25 µM; O14786; AID 602438; FAM-RPARPAR peptide binding to NRP-1, fluorescence polarization; actives 0.85% (n = 360,000);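 active = inhibition or corrected inhibition above about 18%, plus a signal ratio from 0.5 to 1.5, limit read from the data, passing the limit was not always enough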
# Target sequence (O14786 whole entry, looked up): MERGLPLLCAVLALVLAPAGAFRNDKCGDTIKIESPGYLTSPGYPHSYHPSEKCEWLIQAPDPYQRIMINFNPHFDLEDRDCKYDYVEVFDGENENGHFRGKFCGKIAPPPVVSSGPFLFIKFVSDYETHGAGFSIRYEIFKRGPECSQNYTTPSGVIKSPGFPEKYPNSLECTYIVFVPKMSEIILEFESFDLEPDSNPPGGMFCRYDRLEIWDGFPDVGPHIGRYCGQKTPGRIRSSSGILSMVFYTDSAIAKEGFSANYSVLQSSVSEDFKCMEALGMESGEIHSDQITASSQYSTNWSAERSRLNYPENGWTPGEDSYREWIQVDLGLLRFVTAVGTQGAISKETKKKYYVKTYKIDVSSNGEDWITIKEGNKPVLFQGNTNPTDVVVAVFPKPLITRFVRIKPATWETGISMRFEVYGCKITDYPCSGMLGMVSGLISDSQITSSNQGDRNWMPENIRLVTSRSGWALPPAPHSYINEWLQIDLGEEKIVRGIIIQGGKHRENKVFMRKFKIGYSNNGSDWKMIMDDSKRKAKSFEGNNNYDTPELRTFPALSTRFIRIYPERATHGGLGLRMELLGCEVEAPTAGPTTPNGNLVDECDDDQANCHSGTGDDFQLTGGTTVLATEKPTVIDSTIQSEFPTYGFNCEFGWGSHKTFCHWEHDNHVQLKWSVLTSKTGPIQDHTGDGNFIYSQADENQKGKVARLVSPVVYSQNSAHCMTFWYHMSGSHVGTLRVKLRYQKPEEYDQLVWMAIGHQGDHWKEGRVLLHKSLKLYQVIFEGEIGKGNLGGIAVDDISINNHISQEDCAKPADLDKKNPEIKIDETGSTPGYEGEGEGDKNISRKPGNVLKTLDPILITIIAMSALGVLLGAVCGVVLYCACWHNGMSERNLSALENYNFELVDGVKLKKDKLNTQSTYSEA
# CTSL1 counter: blocks F. hepatica cathepsin L1 in PFM18AAP counter-screen | recombinant F. hepatica cathepsin L1, Z-Leu-Arg-MCA fluorescence | inhibition, % at 5.96 µM | actives 0.49% (n = 300,000) | AID 1906;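 active = inhibition above the mean of all tested compounds plus 3 SD, set per screening campaign, cut at about 17% in these data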;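 note: 0% = plate median of test compound wells and 100% = 1 µM Z-Phe-Ala-diazomethylketone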
# * hit, by the source's call; · = not tested or not shown. An excerpt weighted towards active compounds, which were near 3.3% of everything screened.
SMILES,HNF4A DNA FP,TPT1 inh,Rpn11 block,PHOSPHO1 inh,NRP1-CendR mod,CTSL1 counter
COC(=O)c1ccccc1S(=O)(=O)N1CCC(C(=O)OCc2ccc([N+](=O)[O-])cc2)CC1,-1.6,-6.2,2.2,·,25.3*,0.1
CN(C)S(=O)(=O)c1ccc(S(=O)(=O)N(Cc2ccco2)Cc2ccccc2Cl)cc1,0.3,0.6,0.9,41.3,-18.4,36.0*
CSc1cccc(NC(=O)C2CC(=O)N(Cc3ccccc3)C2)c1 (centres undefined),-0.8,-2.2,2.0,19.0,16.4,0.2
CCC1C(=O)Nc2ccccc2N1C(=O)COc1ccccc1 (centres undefined),-3.1,1.1,-4.2,19.0,25.9*,-2.2
CCn1cc(C(=O)N2CCN(C(=O)c3ccco3)CC2)c2cc(OC)c(OC)cc2c1=O,0.1,0.5,13.1,2.9,23.6*,0.9
N#Cc1ccc(NC(=O)COC(=O)C2=COCCO2)cc1,4.1,-3.3,1.5,16.3,7.3,-12.3
COc1ccc(-c2nc(CS(=O)CC(=O)NC3CCCCC3)c(C)o2)cc1 (centres undefined),1.4,-5.3,0.0,16.9,21.6,4.7
COc1ccc(CCNC(=O)CCC(=O)Nc2ccccc2[N+](=O)[O-])cc1OC,-3.3,-3.6,-3.9,23.9,5.7,4.8
Cc1n[nH]c(=S)c2nn(-c3ccccc3F)c(C)c12,-0.2,·,-3.7,64.9*,13.1,·
C=CCn1c(SCC(=O)O)nnc1-c1ccc(C(C)(C)C)cc1,-0.5,-3.7,0.3,93.5*,8.6,0.3
O=C1C=C(N2CCCCC2)c2ccccc2C1=O,-1.9,-3.2,36.3,·,9.3,92.5*
CCOC(=O)C1=C(C)N=c2s/c(=C\c3ccc(OC(C)=O)cc3)c(=O)n2C1/C=C/c1ccccc1 (centres undefined),36.5*,2.3,6.5,-7.8,-8.7,-5.7
CC(C)Nc1c([N+](=O)[O-])c(=O)oc2ccccc12,0.5,-0.2,-3.1,45.6,-1.5,-4.2
CC(C)OCCCn1c(=S)[nH]c2cc3c(cc2c1=O)OCO3,2.9,0.0,2.0,88.3*,14.2,2.0
CCn1c(-c2ccc(Cl)cc2)n[nH]c1=S,5.1,3.3,0.1,70.9*,0.0,-3.1
COCc1ccccc1Cn1cnc2c1c(=O)n(C)c(=O)n2C,0.7,-9.4,5.7,13.1,35.4*,-1.5
COC(=O)C1CC2(C(=O)OC)CC(C(=O)OC)(CC(C(=O)OC)C2=O)C1=O (centres undefined),-1.7,·,-4.1,·,26.5*,·
CCN(CC)C(=O)c1cccc(-c2csc(C(C)(NC(C)=O)c3ccccc3)n2)c1 (centres undefined),-2.2,·,-0.7,·,16.9,·
COc1ccc(-c2cc(C(=O)N3CC4(C)CC3CC(C)(C)C4)no2)cc1 (centres undefined),0.0,-0.5,0.2,-21.0,-3.5,2.1
CCC(CC)NC(=O)c1ccc2nc[nH]c2c1,-3.9,-2.4,-0.4,-4.8,29.2*,0.4
N/C(=N\S(=O)(=O)c1cccs1)c1ccccc1Cl,-2.1,-3.4,-5.1,22.3,5.1,0.3
CCOC(=O)c1ccc(CN(Cc2ccc(C)cc2)S(=O)(=O)c2cccc([N+](=O)[O-])c2)cc1,-2.1,-0.3,-1.8,-9.8,6.0,1.0
COc1cc(/C=C2\CCC(C)C3=C(c4cc(OC)c(OC)c(OC)c4)C(C#N)=C(N)OC32)cc(OC)c1OC (centres undefined),77.6*,·,·,·,-243.7,·
CCCC(C(=O)NC(C)(C)C)N(CCN1CCOCC1)C(=O)CNS(=O)(=O)c1ccccc1 (centres undefined),4.4,-0.1,-1.0,35.1,-17.7,1.1
CC(NS(=O)(=O)c1cn(C)c(=O)n(C)c1=O)c1ccccc1 (centres undefined),2.0,-3.7,1.2,7.7,26.3*,-2.5
SMILES,HNF4A DNA FP,TPT1 inh,Rpn11 block,PHOSPHO1 inh,NRP1-CendR mod,CTSL1 counter
CC(=O)Oc1cc(C(=O)OCC(=O)N2CCc3ccccc3C2)cc(OC(C)=O)c1OC(C)=O,-11.8,·,-6.4,·,-61.3,·
COc1ccc(NC(=O)c2csc3c2CCCC3)cc1,-1.2,-2.3,-0.3,10.7,14.6,3.4
COc1ccc(C(=O)c2ccc(OC)c(OC)c2)cc1OC,-1.9,0.9,4.9,52.4,5.1,1.6
CCOC(=O)CCC(NC(=O)c1ccc(NCN2C(=O)c3ccccc3C2=O)cc1)C(=O)OCC (centres undefined),3.0,-4.8,-3.3,-7.4,-13.1,-2.3
COCCC1CCCCN1C(=O)c1cccc(OC2CCN(C3CCCC3)CC2)c1 (centres undefined),-1.4,0.9,-4.2,48.2,-5.8,-2.6
CCn1c(=O)cc(SCC(=O)N2CCN(c3ccccc3OC)CC2)c2ccccc21,-2.7,-0.9,-4.9,62.6*,5.1,1.4
COc1cc(CNC(C)C)ccc1OCC(=O)Nc1cccc2ccccc12,4.9,-1.6,4.3,60.6*,2.3,1.2
Cc1ccccc1-c1csc(C(O)c2ccccc2)n1 (centres undefined),1.2,·,-3.8,·,-1.8,·
COC(=O)CSc1nc2c(cnn2-c2ccc(F)cc2)c(=O)[nH]1,5.0,-1.0,9.0,37.3,3.8,3.9
CC(C(=O)NCCCn1ccnc1)(c1ccccc1)c1ccccc1,0.1,1.3,-1.6,40.8,6.6,-2.5
CC[C@@H]1CCCCc2ccccc2[C@@H](C(=O)C[C@@H](O)CC(C)=O)OC1=O,2.1,·,-1.2,·,-5.6,·
CNC(=O)c1cc(OCC(F)(F)F)ccc1OCC(F)(F)F,-5.2,-0.6,5.4,61.0*,6.1,-6.2
Nc1ccc2c(c1)C(=O)c1ccccc1-2,-1.7,-2.5,-2.1,·,5.3,-1.2
CCn1c(SC(=O)NC2CCCCC2)nnc1-c1cccs1,2.2,-1.8,-1.0,3.3,0.1,55.4*
CC(OC(=O)c1ccc([N+](=O)[O-])s1)C(=O)Nc1ncc(Cl)cc1Cl (centres undefined),-2.8,-7.0,1.3,-3.4,-25.7,27.1*
CCc1cc2c(=O)c(-c3nc4ccccc4n3C)coc2c(CN2CCN(C)CC2)c1O,-3.3,-2.5,-7.5,-6.7,22.1*,-4.7
Cc1ccc(C)c(S(=O)(=O)C(C#N)c2nc3ccccc3nc2N2CCCC2)c1 (centres undefined),6.0,8.2,7.8,72.5*,-12.7,1.0
COc1ccccc1/C=C/C=N/n1c(-c2ccccc2)n[nH]c1=S,-0.7,3.6,0.4,98.6*,-0.7,6.7
Cc1ccc(NC(=O)c2ccccc2CCc2ccccc2)c(C)c1,-0.2,1.2,1.5,25.3,19.1,-2.0
Cc1cc(C)c(C(=O)COC(=O)c2ccc([N+](=O)[O-])o2)cc1C,1.4,1.3,-3.4,7.6,1.4,-1.9
COC(=O)Nc1ccc2c(c1)N(C(=O)CCN1CCN3CCCC3C1)c1ccccc1CC2 (centres undefined),1.9,-1.1,0.2,23.5,-1.9,-3.6
COc1cc(C2CC(=O)Oc3cc(C)cc(C)c32)cc(OC)c1OC (centres undefined),-7.6,·,-1.8,·,7.5,·
